Bioassay records from PubChem BioAssay.
Compounds with a hit are over-represented: about 3.3% of the library has one in this group of screens.
HGIII-sPLA2 inh = Blocks human group III sPLA2 activity; Q9NZ20; inhibition, % at 12.2 µM; hit rate 0.56% among 370,000; QFRET BODIPY PC-A2 liposome hydrolysis, fluorescence;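 active means inhibition above mean plus 3 SD of compounds lying within the high and low control bounds, cut at about 19% in these data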;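 further: 0% = median of test compound wells and 100% = no enzyme DMSO wells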
SUMO HTRF inh = blocks human SUMOylation mediated by UBC9 | HTRF SUMOylation assay, SAE1/SAE2 + UBC9, in vitro | inhibition, % at 35 µM | hit rate 0.36% among 290,000 | P63279; in the data active means inhibition above about 50%, passing the limit was not always enough; inconclusive means no clear call, values can overlap the other calls
Target sequence (P63279 whole entry, looked up): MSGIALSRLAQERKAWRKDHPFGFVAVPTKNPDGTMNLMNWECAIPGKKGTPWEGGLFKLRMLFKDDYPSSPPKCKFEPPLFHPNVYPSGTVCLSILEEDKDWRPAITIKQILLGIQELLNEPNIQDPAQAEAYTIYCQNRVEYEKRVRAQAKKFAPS
UBC13 polyUb = blocks human UBC13 polyubiquitin chain formation; P61088; TR-FRET; inhibition, % at 20 µM; hit rate 0.47% among 330,000; in the data active means inhibition above about 45%, passing the limit was not always enough; inconclusive means no clear call, values can overlap the other calls
Target sequence (P61088 whole entry, looked up): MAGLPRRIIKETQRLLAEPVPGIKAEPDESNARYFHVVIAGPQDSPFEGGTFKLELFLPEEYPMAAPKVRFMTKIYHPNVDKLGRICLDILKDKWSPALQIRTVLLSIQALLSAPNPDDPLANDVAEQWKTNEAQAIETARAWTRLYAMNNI
NR3A LBD binder = modulators (binders) of human NR3A ligand-binding domain | NR3A LBD differential scanning fluorimetry, Tm shift; 0% = protein alone, 100% = glycine-bound protein | Tm shift relative to glycine control, % at 25 µM | hit rate 2.5% among 340,000 | AID 1259313;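 active means melting temperature shift of at least 10% of the positive control shift, at one fixed dose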
* hit, by the source's call; ? = inconclusive; . = no result given.

SMILES	HGIII-sPLA2 inh	SUMO HTRF inh	UBC13 polyUb	NR3A LBD binder
CCCc1cc(C(N)=S)ccn1	5	9	12	12*
O=c1cc(N2CCN(c3cccc(C(F)(F)F)c3)CC2)[nH]c(=O)n1C1CCCCC1	-4	.	.	.
Cc1ccc(-n2c(SCC(=O)Nc3cc(S(=O)(=O)N4CCOCC4)ccc3Cl)nc3ccccc3c2=O)cc1	15	-8	8	10*
COC(=O)[C@]12C[C@H](CC(=O)NCc3cccc(C(F)(F)F)c3)C(=O)N(Cc3ccc(Cl)cc3Cl)C1=C[C@H](C(C)(C)C)O[C@@H]2C	-2	.	.	.
COc1ccc2oc(-c3ccc(NC(=O)c4ccc(N5CCOCC5)c([N+](=O)[O-])c4)cc3)nc2c1	2	-3	-18	37*
Cc1cc2c(s1)c1cnn(Cc3ccc(F)cc3F)c(=O)c1n2C	0	.	.	.
Cc1cc(N/N=C/c2ccc(O)cc2O)nc(-n2nc(C)cc2C)n1	-29	4	.	27*
COC(=O)[C@H](C(C)C)N(CCCc1cn(Cc2ccc(C)cc2)nn1)S(=O)(=O)c1ccccc1Br	-16	.	.	.
O=c1cc2oc3cc(O)c(O)cc3c(-c3ccccc3O)c-2cc1O	.	85*	.	-1
O=C(CCc1ccccc1)NC(NC(=S)Nc1cccc(Cl)c1)C(Cl)(Cl)Cl (configuration not stated)	-4	21	-8	38*
O=C(Nc1ccccc1F)c1ccc(CNS(=O)(=O)c2cccc(C(F)(F)F)c2)cc1	-12	2	0	0
CCCCn1c(O)c(/C=C2\C=NN=C2c2ccccc2)sc1=S	6	-27	-15	26*
C(=C\c1ccccc1)/CSc1nnc(COc2ccccc2)n1Cc1ccco1	-12	.	.	.
Cc1ccc(S(=O)(=O)/C(C#N)=C/c2c[nH]c3ccccc23)cc1	-13	-17	-7	13*
CCCCC1(c2ccc(F)cc2)NC(=O)N(CC(=O)Nc2ccc(N3CCOCC3)cc2)C1=O (configuration not stated)	-11	.	-13	12*
CC1CCN(Cc2nnnn2CCCC(=O)NC(c2ccccn2)C(F)(F)F)CC1 (configuration not stated)	-3	3	6	12*
CCc1ccc2nc(NC(=O)Cn3cnc4ccccc4c3=O)sc2c1	8	50*	8	0
O=c1cc(O)c(-c2ccc(Cl)cc2)c(Cl)[nH]1	1	10	10	-2
CC(C)(C)N1C(=O)Cc2c1nc(N)c1c(N)nc(N3CCCCC3CO)c(C#N)c21 (configuration not stated)	.	100*	-51	-11
CCOC(=O)N1CCN(C(=O)C[C@H]2C[C@@]3(C(=O)OC)C(=C[C@H](COCc4ccccc4)O[C@@H]3C)N(CCc3ccc(OC)c(OC)c3)C2=O)CC1	-3	.	.	.
O=C(CSc1nc2cc(Cl)c(Cl)cc2[nH]1)c1ccc2c(c1)OCO2	-12	-12	-6	17*
CC(C)(C)CCNc1nc(-c2ccccn2)nnc1-c1ccccc1	-1	.	.	.
COc1cc2c(C#N)c(N3CCN(C)CC3)nc(N)c2c(N)n1	3	99*	-4	.
Cc1cc(C(N)=O)c2cc(Br)ccc2n1	-2	-2	0	13*
CC(=O)NCCCOc1ccc([N+](=O)[O-])cc1Cl	3	-2	-4	10*
SMILES	HGIII-sPLA2 inh	SUMO HTRF inh	UBC13 polyUb	NR3A LBD binder
CC(C)Cn1c(O)c(/C=C2\C=NN=C2c2ccccc2)sc1=S	-12	-33	6	30*
c1ccc(-c2c[nH]c3ccc(OCc4ccc5ccccc5n4)c(-c4ccccc4)c23)cc1	3	.	.	.
COc1cc(/C=C2\SC(=S)N(NC(=O)c3ccccc3O)C2=O)ccc1O	-15	-1	-64	11*
CCc1cc(-c2[nH]ncc2-c2ccc(OC)cc2)c(O)cc1O	-28	-6	0	41*
N#Cc1c(N2CCN(c3ccc(F)cc3)CC2)nc(N)c2c(N)nc3c(c12)CC(=O)N3C1CC1	14	94	.	-4
CCCC[C@H](C(=O)N(CC)c1ccccc1)[C@@H](O)c1ccc(C(C)=O)cc1	6	.	.	.
Cn1c(CNc2ccccc2F)nc2ccccc21	2	.	.	.
O=C(N/N=C/c1ccccc1)c1ccc(OCc2ccccc2)cc1	2	5	5	-10
O=C(Nc1ccccc1-c1ccccc1)c1cccc(C(F)(F)F)c1	18	-6	-9	18*
Cc1ccccc1Nc1nc(=O)c2cc([N+](=O)[O-])ccc2s1	-14	3	-1	-2
Cc1ccc(OCC(=O)N/N=C/c2cn[nH]c2-c2ccc(Cl)c(Cl)c2)cc1	-3	16	8	-8
Cc1nn(-c2ccccc2)cc1/C=N/NC(=O)c1cccs1	-1	13	2	20*
CCCC[C@H]1C2CC(OC(=O)Nc3cccc(C(F)(F)F)c3)C(C2)[C@H]2CCCCN21 (some centres not stated)	2	.	.	.
CCC(=O)N1N=C(c2c(-c3ccccc3)c3cc(Cl)ccc3[nH]c2=O)CC1c1ccco1 (configuration not stated)	-7	54*	9	0
CC(C)CC1NC(=O)N(CC(=O)Nc2cccc(Br)c2)C1=O (configuration not stated)	0	.	-8	3
CSC1=NSC2=NC(=O)/C(=C/c3coc4ccc(O)cc4c3=O)C(=N)N12	-20	13	-17	15*
O=C(Nc1cccc(F)c1)OCCCN1CCC2(CCC(c3ccccc3)CC2)C1 (configuration not stated)	5	.	.	.
CC(C)CN(CC(C)C)C(=O)c1cn(C(C)c2ccccc2)nn1 (configuration not stated)	8	.	.	.
CN1C(=O)C[C@@](C#N)(C(=O)N2CCOCC2)[C@H]1c1ccccc1	1	.	.	.
COc1ccc(/C(N)=N/OC(=O)c2ccc(Br)o2)cc1	5	0	-2	14*
COc1ccccc1C(=O)Nc1ccc(Br)c2cccnc12	-1	5	12	21*
C=CCN1C(=O)[C@H](CC(=O)N2CCCCC2)[C@@]2(C(=O)OCC)CCCC=C12	8	.	.	.
O=C(Nc1nccs1)c1ccc(-c2ccc(Cl)cc2Cl)o1	2	14	19	0
CC(=O)Nc1sc(N/N=C/c2ccccc2)nc1-c1ccc(C)cc1	9	21	1	11*
C/C(=N\NC(=O)c1nnn(-c2nonc2N)c1CN(C)c1ccccc1)c1cccc(O)c1	4	-9	-4	5
SMILES	HGIII-sPLA2 inh	SUMO HTRF inh	UBC13 polyUb	NR3A LBD binder
O=C(Nc1c2c(nn1-c1ccccc1)CS(=O)C2)c1ccco1 (configuration not stated)	4	-2	-1	17*
NS(=O)(=O)c1cccc(C(=O)NC2CCSc3ccccc32)c1 (configuration not stated)	-2	-9	4	0
COc1ccc(Cn2ccc3ccc(-c4ccc5ccn(C(=O)c6ccccc6C)c5c4)cc32)cc1	-1	.	.	.
O=C(NCc1ccco1)C1CCCN(S(=O)(=O)c2ccc([N+](=O)[O-])cc2)C1 (configuration not stated)	-5	.	.	.
Cc1ccc(C(=O)NC(=S)Nc2ccc(NC(=O)c3cccc(Cl)c3)cc2)cc1	10	10	-13	35*
O=C(Nc1ccc(Cl)c(Cl)c1)OCc1cnc(Cl)s1	-3	25	-8	12*
CCC(=O)c1c[nH]c(C(=O)NCCCn2ccnc2)c1	5	6	1	12*
